Experiment [1] is described as follows: CEETOX_H295R_PROG_noMTC: CeeTox H295R High-throughput Steroidogenesis Assay for Progesterone (PROG), maximum tolerated concentration (MTC) filtered results only (AID 2283920; active = hit-call score of the fitted dose curve at least 0.9, where 1 is the maximum; inactive = score below 0.9). Particulars: actives raise or lower the signal. The method in brief:
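Progesterone synthesis in the human adrenal line H295R is measured by HPLC-MS/MS after 48 h chemical exposure following 48 h forskolin (10 uM) stimulation. Activity in either direction is fitted relative to DMSO.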

Experiment [2] can be described thus: CEETOX_H295R_DOC_noMTC: CeeTox H295R High-throughput Steroidogenesis Assay for DOC, maximum tolerated concentration (MTC) filtered results only (AID 2283918; active = hit-call score of the fitted dose curve at least 0.9, where 1 is the maximum; inactive = score below 0.9). Conditions: actives raise or lower the signal. The method in brief: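 H295R cells prestimulated 48 h with 10 uM forskolin, then exposed 48 h to test chemical (0.1% DMSO final). Medium 11-deoxycorticosterone extracted with MTBE, quantified by HPLC-MS/MS; bidirectional fit versus DMSO, concentrations not MTC-filtered.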

The nature of experiment [3]: CEETOX_H295R_TESTO_noMTC: CeeTox H295R High-throughput Steroidogenesis Assay for Testosterone (TESTO), maximum tolerated concentration (MTC) filtered results only (AID 2283924; active = hit-call score of the fitted dose curve at least 0.9, where 1 is the maximum; inactive = score below 0.9). Conditions: actives raise or lower the signal. The method in brief: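 Medium testosterone, measured by HPLC-MS/MS after liquid-liquid extraction, was fitted in both directions relative to DMSO without MTC filtering. Adrenal H295R cells received 48 h chemical exposure (0.1% DMSO final) after 48 h forskolin (10 uM) prestimulation; viability by MTT.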

Experiment [4] deals with T1, Thyroid hormone receptor alpha (Rattus norvegicus) + Thyroid hormone receptor beta (Rattus norvegicus) (UniProt P18113+P63059). The experiment is described as follows: TOX21_TR_LUC_GH3_Agonist_Followup: Tox21 GH3 Thyroid Hormone Receptor Agonism Luciferase Follow-Up Assay (AID 2283939). In a few lines: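 Agonist-mode confirmatory run: 15 concentrations (5 nM to 92 uM final) on GH3 rat pituitary cells, 24 h at 37C/5% CO2, T3 as positive control. Luminescence read with ONE-Glo after 30 min.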

Experiment [5] deals with THRA (gene 7067) (UniProt P10827). The experiment is described as follows: TOX21_TRA_COA_Agonist_Followup_ratio: Tox21 Thyroid Hormone Receptor alpha Agonism through Coactivator Recruitment Follow-Up Assay, Ratio (AID 2283948; active = hit-call score of the fitted dose curve at least 0.9, where 1 is the maximum; inactive = score below 0.9). The method in brief: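 Follow-up specificity assay in which TRα ligand-binding domain, expressed as a GST fusion, recruits a fluorescein-labelled SRC-2 peptide. Energy transfer from a terbium anti-GST antibody gives the acceptor/donor ratio, fitted upward relative to DMSO.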

In experiment [6] the target is THRB (gene 7068) (UniProt P10828). The experiment is described as follows: TOX21_TRB_COA_Agonist_Followup_ratio: Tox21 Thyroid Hormone Receptor beta Agonism through Coactivator Recruitment Follow-Up Assay, Ratio (AID 2283963; active = hit-call score of the fitted dose curve at least 0.9, where 1 is the maximum; inactive = score below 0.9). In a few lines: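 First, the GST-fused TRβ ligand-binding domain (5.0 nM) was incubated with test compound in 0.10% BSA. Next, fluorescein-tagged SRC-2 peptide (200 nM) and terbium anti-GST antibody (2 nM) were added. Finally, TR-FRET emission ratios were normalized against DMSO and T3 controls.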

Experiment [7] addresses Retinoic acid receptor RXR-alpha (Homo sapiens) (UniProt P19793). The experiment is described as follows: TOX21_TR_RXR_BLA_Agonist_Followup_ratio: Tox21 Thyroid Hormone Receptor beta Retinoid X Receptor alpha (RXRa) Agonism Beta-lactamase (BLA) Follow-Up Assay, Ratio (AID 2283968). The method in brief: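 Agonist mode: compounds given to RXRa-bla HEK293T cells at 11 concentrations, triplicate, 16 h at 37C/5% CO2. Readout is the 460:530 nm blue/green ratio after 2 h substrate loading at room temperature; DMSO baseline, 9-cis retinoic acid control.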

Experiment [8] can be described thus: TOX21_TR_RXR_BLA_Agonist_Followup_viability: Viability Assessment in the Tox21 Thyroid Hormone Receptor beta Retinoid X Receptor alpha (RXRa) Agonism Beta-lactamase (BLA) Follow-Up Assay (AID 2283970). The method in brief: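 CellTiter-Glo ATP luciferase read-out of cell viability, multiplexed with the beta-lactamase reporter run. RXRa-bla HEK293T cells in charcoal-stripped serum medium were exposed 16 h at 37C; data fitted both directions relative to DMSO.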

Experiment [9] has as its target PGR (gene 5241) (UniProt P06401). The experiment is described as follows: TOX21_PR_BLA_Followup_Antagonist_ratio: Tox21 HEK293 Progesterone Receptor (PR) Antagonism Beta-lactamase Follow-Up Assay, Ratio (AID 2283934).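 Note: PR-UAS-bla HEK293T cells stimulated with 1 nM R5020 agonist for 16 hr.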 In a few lines: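 Readout is the blue/green (ch2/ch1) substrate cleavage ratio after 2 hours at room temperature, following 16 hr co-treatment of PR-bla HEK293T cells with compound and 1nM promegestone. Multiplexed CellTiter-Glo viability flags cytotoxicity; DMSO baseline.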

A short description of experiment [10]: TOX21_PR_BLA_Followup_Agonist_viability: Viability Assessment in the Tox21 HEK293 Progesterone Receptor (PR) Agonism Beta-lactamase Follow-Up Assay (AID 2283935).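 Note: signal loss means lower viability so actives are cytotoxic.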 In a few lines:
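Run multiplexed with the beta-lactamase FRET read, this endpoint measures ATP by CellTiter-Glo luminescence (30 min, room temperature). PR-UAS-bla HEK293T cells received compound 6 hr after plating and were then incubated 16 hr at 37C in 2% stripped serum.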

Experiment [11] can be described thus: TOX21_PR_BLA_Followup_Antagonist_viability: Viability Assessment in the Tox21 HEK293 Progesterone Receptor (PR) Antagonism Beta-lactamase Follow-Up Assay (AID 2283936).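 Note: cells exposed to compound with R5020 agonist for 16 h; hits lower the luminescence signal meaning cytotoxicity.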 In a few lines:
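PR-UAS-bla HEK293T cells in medium with 2% charcoal-stripped FBS were treated with compounds plus R5020 for 16 hr at 37C. After the beta-lactamase read, CellTiter-Glo was added to the same wells and luminescence read after 30 min at room temperature.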

The target in experiment [12] is PGR (gene 5241) (UniProt P06401). The experiment is described as follows: TOX21_PR_LUC_Followup_Antagonist: Tox21 HEK293 Progesterone Receptor (PR) Antagonism Luciferase Follow-Up Assay (AID 2283938).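 Note: curve fitted upward as signal gain over DMSO baseline despite antagonist label.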 In a few lines:
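Cells are grown 5 days in charcoal-stripped-FBS assay medium, plated, left 5 h, then dosed with compound and incubated 16 h. ONE-Glo reagent is added and luminescence read after 30 min.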

Experiment [13] in a line: TOX21_PR_LUC_Followup_Antagonist_viability: Viability Assessment in the Tox21 HEK293 Progesterone Receptor (PR) Antagonism Luciferase Follow-Up Assay (AID 2283940). In a few lines: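 Viability counter-readout: cellular ATP measured by luciferase luminescence after 16 h compound exposure at 37C of HEK293-PR-A-luc cells, which had been cultured in charcoal-stripped serum and seeded 5 h beforehand.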

A short description of experiment [14]: TOX21_PR_LUC_Followup_Agonist_viability: Viability Assessment in the Tox21 HEK293 Progesterone Receptor (PR) Agonism Luciferase Follow-Up Assay (AID 2283941).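 Note: loss of signal means cytotoxicity so actives lower viability.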 In a few lines: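 Cytotoxicity counter-readout in the PR-A luciferase reporter line HEK293, with 16 h compound exposure at 37C after cells were cultured in charcoal-stripped serum. Cellular ATP quantified by CellTiter-Glo luminescence.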

The target in experiment [15] is T1, Thyroid hormone receptor alpha (Rattus norvegicus) + Thyroid hormone receptor beta (Rattus norvegicus). The experiment is described as follows: TOX21_TR_LUC_GH3_Antagonist_Followup: Tox21 GH3 Thyroid Hormone Receptor Antagonism Luciferase Follow-Up Assay (AID 2283942). The method in brief: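 In a GH3 luciferase reporter line, test chemicals spanning 92 uM to 5nM final are co-incubated 24 h with 1.0 nM T3. Activity is expressed as relative luminescence units and analysed relative to DMSO.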

For experiment [16], the target named is THRA (gene 7067) (UniProt P10827). The experiment is described as follows: TOX21_TRA_COA_Antagonist_Followup_ratio: Tox21 Thyroid Hormone Receptor alpha Antagonism through Coactivator Recruitment Follow-Up Assay, Ratio (AID 2283953). The method in brief:
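GST-TRα LBD 2.5 nM, BSA 0.10%, + cpd; then FITC-SRC-2 peptide 200 nM + Tb-anti-GST Ab 2 nM. TR-FRET ratio 520/495 nm. Norm: DMSO = 0%, T3 = 100%.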

Experiment [17] deals with THRB (gene 7068) (UniProt P10828). The experiment is described as follows: TOX21_TRB_BLA_Antagonist_Followup_ratio: Tox21 Thyroid Hormone Receptor beta Antagonism Beta-lactamase (BLA) Follow-Up Assay, Ratio (AID 2283958). The method in brief: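 Beta-lactamase reporter ratio (460/530 nm, CCF4-AM substrate, 2 h room temperature) was read in TRb-bla HEK293T cells after 18 h compound treatment (11 concentrations, triplicate) at 37C in 2% charcoal-stripped FBS medium. Loss of signal fitted against DMSO.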

Experiment [18] in a line: TOX21_TRB_BLA_Antagonist_Followup_viability: Viability Assessment in the Tox21 Thyroid Hormone Receptor beta Antagonism Beta-lactamase (BLA) Follow-Up Assay (AID 2283961). The method in brief: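 TRβ-bla HEK293T (human TRβ LBD fused to GAL4 DBD), 3,000 cells/well, 2% charcoal-stripped FBS, phenol red-free medium; 18 h compound exposure, 37C; CellTiter-Glo 30 min RT; luminescence, loss-of-signal readout.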

The target in experiment [19] is THRB (gene 7068) (UniProt P10828). The experiment is described as follows: TOX21_TRB_COA_Antagonist_Followup_ratio: Tox21 Thyroid Hormone Receptor beta Antagonism through Coactivator Recruitment Follow-Up Assay, Ratio (AID 2283967). The method in brief:
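Coactivator (SRC-2) recruitment to purified GST-TRβ ligand-binding domain is monitored by terbium-to-fluorescein energy transfer, emission ratio 520:495 nm. DMSO wells define 0% and T3 wells 100% activity.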

Experiment [20] has as its target Retinoic acid receptor RXR-alpha (Homo sapiens) (UniProt P19793). The experiment is described as follows: TOX21_TR_RXR_BLA_Antagonist_Followup_ratio: Tox21 Thyroid Hormone Receptor beta Retinoid X Receptor alpha (RXRa) Antagonism Beta-lactamase (BLA) Follow-Up Assay, Ratio (AID 2283972). The method in brief:
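HEK293T RXRa-bla, 2% charcoal-stripped FBS medium, 16 h compound exposure at 37C, qHTS 11 conc x3. CCF4 FRET ratio ch2/ch1 (460:530), DMSO = baseline, loss-of-signal fit.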

Experimental findings from PubChem BioAssay (EPA / NIEHS) are described below.

Records with an inconclusive call do not appear. The source made the active and inactive calls. Rule for the calls, unless noted: active = hit-call score of the fitted dose curve at least 0.9, where 1 is the maximum; inconclusive = response in the unintended direction; inactive = score below 0.9.

THRB (gene 7068), sequence (P10828 whole entry, looked up, the tested form may be a part): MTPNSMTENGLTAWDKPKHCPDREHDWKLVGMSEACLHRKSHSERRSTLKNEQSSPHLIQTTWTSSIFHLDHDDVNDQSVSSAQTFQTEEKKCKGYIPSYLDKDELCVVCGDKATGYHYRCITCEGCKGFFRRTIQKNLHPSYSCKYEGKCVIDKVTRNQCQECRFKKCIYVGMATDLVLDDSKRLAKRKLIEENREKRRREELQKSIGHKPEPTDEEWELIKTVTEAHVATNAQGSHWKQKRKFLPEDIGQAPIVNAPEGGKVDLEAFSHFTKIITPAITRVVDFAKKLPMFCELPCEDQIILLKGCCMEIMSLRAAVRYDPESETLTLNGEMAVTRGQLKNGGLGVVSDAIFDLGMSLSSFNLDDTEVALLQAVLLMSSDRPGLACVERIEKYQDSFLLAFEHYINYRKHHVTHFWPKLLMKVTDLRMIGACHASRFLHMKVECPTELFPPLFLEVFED
PGR (gene 5241), sequence (P06401 whole entry, looked up): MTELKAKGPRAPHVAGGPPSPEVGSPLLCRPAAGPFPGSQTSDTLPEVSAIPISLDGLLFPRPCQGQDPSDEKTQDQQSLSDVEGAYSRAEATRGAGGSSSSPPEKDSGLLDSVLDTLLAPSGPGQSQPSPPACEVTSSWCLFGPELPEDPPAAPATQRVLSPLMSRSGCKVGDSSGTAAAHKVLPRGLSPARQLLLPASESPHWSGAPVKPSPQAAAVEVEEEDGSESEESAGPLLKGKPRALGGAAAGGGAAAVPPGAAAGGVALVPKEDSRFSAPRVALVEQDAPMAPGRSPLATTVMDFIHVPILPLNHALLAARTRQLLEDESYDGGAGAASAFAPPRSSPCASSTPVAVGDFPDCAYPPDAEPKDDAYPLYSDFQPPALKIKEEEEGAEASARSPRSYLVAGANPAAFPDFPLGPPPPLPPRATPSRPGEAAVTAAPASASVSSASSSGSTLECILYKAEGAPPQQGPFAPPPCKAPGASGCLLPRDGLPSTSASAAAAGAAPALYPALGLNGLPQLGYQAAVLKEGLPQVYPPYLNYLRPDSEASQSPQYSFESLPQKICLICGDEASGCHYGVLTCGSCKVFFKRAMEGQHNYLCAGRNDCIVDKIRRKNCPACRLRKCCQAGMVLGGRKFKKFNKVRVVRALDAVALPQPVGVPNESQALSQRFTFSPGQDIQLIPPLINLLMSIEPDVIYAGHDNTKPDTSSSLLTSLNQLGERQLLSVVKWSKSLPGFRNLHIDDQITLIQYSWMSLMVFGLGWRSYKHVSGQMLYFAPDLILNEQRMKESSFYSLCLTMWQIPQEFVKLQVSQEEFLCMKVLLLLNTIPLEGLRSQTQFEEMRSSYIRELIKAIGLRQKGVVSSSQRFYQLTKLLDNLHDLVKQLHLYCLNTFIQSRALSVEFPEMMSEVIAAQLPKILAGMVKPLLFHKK
THRA (gene 7067), sequence (P10827 whole entry, looked up, the tested form may be a part): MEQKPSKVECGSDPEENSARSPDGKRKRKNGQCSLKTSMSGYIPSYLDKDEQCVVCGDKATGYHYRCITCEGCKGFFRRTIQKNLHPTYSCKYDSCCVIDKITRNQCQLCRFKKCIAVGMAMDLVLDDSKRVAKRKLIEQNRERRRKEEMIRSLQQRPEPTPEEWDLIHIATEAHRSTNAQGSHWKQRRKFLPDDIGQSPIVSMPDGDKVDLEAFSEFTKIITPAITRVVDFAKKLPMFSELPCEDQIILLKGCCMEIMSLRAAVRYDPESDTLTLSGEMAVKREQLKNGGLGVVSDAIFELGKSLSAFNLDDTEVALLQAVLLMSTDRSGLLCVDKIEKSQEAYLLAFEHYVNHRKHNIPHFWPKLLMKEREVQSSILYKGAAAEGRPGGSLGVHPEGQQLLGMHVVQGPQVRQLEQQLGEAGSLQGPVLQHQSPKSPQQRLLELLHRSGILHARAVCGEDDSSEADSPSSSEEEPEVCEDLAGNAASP
Retinoic acid receptor RXR-alpha (Homo sapiens), sequence (P19793 whole entry, looked up): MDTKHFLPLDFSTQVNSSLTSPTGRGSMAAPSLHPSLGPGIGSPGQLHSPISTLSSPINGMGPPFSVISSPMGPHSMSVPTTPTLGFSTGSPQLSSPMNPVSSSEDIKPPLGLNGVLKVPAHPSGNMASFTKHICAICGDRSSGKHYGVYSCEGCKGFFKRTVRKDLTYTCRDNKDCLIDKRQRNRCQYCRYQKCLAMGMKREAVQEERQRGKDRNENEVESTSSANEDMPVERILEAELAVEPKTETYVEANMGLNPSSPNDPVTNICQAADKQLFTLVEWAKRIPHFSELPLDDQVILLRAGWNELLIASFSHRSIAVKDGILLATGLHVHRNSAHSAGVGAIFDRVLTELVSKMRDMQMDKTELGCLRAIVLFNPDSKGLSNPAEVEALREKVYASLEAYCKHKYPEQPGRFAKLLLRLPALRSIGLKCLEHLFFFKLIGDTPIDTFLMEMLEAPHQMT
T1 sequence (P63059 whole entry, looked up): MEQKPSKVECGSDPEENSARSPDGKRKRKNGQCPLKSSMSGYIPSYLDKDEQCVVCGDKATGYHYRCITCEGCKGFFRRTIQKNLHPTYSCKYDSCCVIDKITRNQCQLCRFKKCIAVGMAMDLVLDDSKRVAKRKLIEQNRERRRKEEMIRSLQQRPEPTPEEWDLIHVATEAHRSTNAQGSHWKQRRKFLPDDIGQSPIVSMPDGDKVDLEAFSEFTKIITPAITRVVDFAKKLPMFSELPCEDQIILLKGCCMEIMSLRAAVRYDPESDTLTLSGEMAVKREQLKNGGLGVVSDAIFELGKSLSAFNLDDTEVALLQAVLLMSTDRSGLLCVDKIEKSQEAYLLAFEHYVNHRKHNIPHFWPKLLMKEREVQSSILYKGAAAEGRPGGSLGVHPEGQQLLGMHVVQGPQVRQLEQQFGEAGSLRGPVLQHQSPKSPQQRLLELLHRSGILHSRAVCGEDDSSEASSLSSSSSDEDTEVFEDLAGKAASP
T1 sequence (P18113 whole entry, looked up): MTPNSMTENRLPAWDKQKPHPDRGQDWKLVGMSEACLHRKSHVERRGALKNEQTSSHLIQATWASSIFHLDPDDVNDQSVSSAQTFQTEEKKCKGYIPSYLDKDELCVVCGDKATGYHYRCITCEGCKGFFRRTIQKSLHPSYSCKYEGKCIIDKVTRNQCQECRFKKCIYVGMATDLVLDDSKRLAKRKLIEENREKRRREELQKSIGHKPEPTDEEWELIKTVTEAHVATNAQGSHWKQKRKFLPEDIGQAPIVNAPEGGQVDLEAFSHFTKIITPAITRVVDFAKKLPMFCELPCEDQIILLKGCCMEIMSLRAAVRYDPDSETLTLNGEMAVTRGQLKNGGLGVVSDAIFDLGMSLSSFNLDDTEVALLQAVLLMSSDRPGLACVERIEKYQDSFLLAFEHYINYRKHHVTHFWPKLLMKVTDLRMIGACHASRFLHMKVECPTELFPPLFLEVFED

Take `O=C(NS(=O)(=O)/C=C/c1ccccc1)c1ccc(F)cc1Cl`: in experiment [1], the result was inactive.
`CC(C)=CCC/C(C)=C\CO`: the call (in [2]; in experiment [1]; in experiment [3]; in experiment [4]; in the experiment with THRA (gene 7067) [5]; with THRB (gene 7068) [6]) was inactive. The result in experiment [7] and in experiment [8] was inactive.
For `O=P(OC(CCl)CCl)(OC(CCl)CCl)OC(CCl)CCl`, the half-maximal activity concentration (AC50) with PGR (gene 5241) [9] was 18.2 µM (active); with PGR (gene 5241) [12], 46.1 µM (active). Moreover, the molecule was classed as inactive in [10], in experiment [11], in [13] and in experiment [14].
With `CCCCC(CC)COC(=O)c1ccc(C(=O)OCC(CC)CCCC)cc1` (centres undefined), the result in experiment [1] and in experiment [3] was inactive.
As for `CC(C)c1cccc(C(C)C)c1N1C(=O)c2ccc(O)cc2C1=O`, the half-maximal activity concentration (AC50) in the experiment with PGR (gene 5241) [9] was 15.7 µM (active); with PGR (gene 5241) [12], 17.3 µM (active); in the experiment with THRB (gene 7068) [17] it was 8.53 µM (active). The molecule was classed as inactive (in experiment [10]; in [11]; in [13]; in [14]; in [15]; with THRA (gene 7067) [16]). Also, the molecule was called inactive (in experiment [18]; with THRB (gene 7068) [19]; in experiment [20]).

A word on the AC50: it is the midpoint of the concentration-response curve, whichever way the signal moves.
